The list is not random: actives were taken first. Their share in the collection is about 19%.
TGFb SMAD3 inh – blocks TGF-b signaling | Potency, µM (top dose mostly 46.1 µM), most hits filed as inhibitors | HepG2 CAGA-GFP TGF-b/SMAD3 reporter, GFP fluorescence, 18 h; TGF-beta stimulated, 500 pg/mL final | 410,000 compounds, 1.2% hits; also: nearly all actives have a fitted effect of over 65% in size
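Using HEPG2 CAGA-GFP reporter cells at 1000 cells/well, we pinned test compounds, stimulated with recombinant TGF-beta (500 pg/mL final) and measured total well GFP after 18 h.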
TDP1 block – TDP1 (human) enzyme inhibition; Q9NUW8; recombinant TDP1, AlphaScreen DNA substrate cleavage; Potency, µM (highest dose often 130 µM), actives largely listed as inhibitors; 350,000 compounds, 0.28% hits; AID 485290; also: nearly all actives have a fitted effect of over 40% in size
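Signal: AlphaScreen proximity between streptavidin donor and anti-FITC acceptor beads on intact substrate. Reaction: Tdp1 1 nM, substrate 15 nM final, 5 min RT after 15 min compound preincubation.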
TDP1 cell CPT – growth inhibition of DT40 Tdp1-/-;hTDP1 cells with camptothecin (screen for TDP1 inhibitors); chicken DT40 Tdp1-/-;hTDP1 cells + 20 nM CPT, ATP luminescence, 48 h; Potency, µM (highest dose often 46.2 µM), actives largely listed as inhibitors; 420,000 compounds, 12% hits; AID 686979; also: nearly all actives have a fitted effect of over 55% in size
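Chicken DT40 Tdp1-/- cells complemented with human TDP1, 400 cells/well, exposed to compounds plus 20 nM camptothecin for at least 48 h at 37 C; viability read as ATP content by CellTiter-Glo luminescence.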
TDP1 cell noCPT – qHTS for Inhibitors of human tyrosyl-DNA phosphodiesterase 1 (TDP1): qHTS in cells in absence of CPT; DT40 Tdp1-/- hTDP1 cells, no CPT, ATP luminescence, 48 h; 420,000 compounds, 15% hits; Potency, µM (titrated, usually from 46.2 µM), usual class: inhibitors; also: nearly all actives have a fitted effect of over 55% in size
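A cellular qHTS used chicken DT40 cells lacking endogenous Tdp1 but carrying stably transfected human TDP1. Compounds were applied without camptothecin, and cell growth kinetics were judged by ATP-dependent luminescence after ≥48 hr.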
HepG2 viability – counter-screen for TGF-b inhibitors: cytotoxicity in HepG2 cells | Potency, µM (top dose mostly 46.1 µM), hits mostly cytotoxic | 410,000 compounds, 0.76% hits | HepG2 CAGA-GFP viability, ATP luminescence, 18 h
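HepG2 CAGA-GFP cells (1000/well, DMEM with 1% FBS) received compound, then TGF-beta at 500 pg/mL final, and were incubated 18 hours at 37 degrees C. Viability was read by CellTiter-Glo luminescence. Media-only wells were set as complete cell-killing and DMSO as no toxicity.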
IL-1B inflam inh – inhibitors of inflammasome signaling (IL-1 beta secretion); 360,000 compounds, 4.7% hits; activity change, % at 57.5 µM; AID 743279; THP-1 LPS/ATP IL-1B secretion, AlphaLISA, 16 h; hits give low values; in the data active = activity change below about -50%; inconclusive = mostly about -30% to -49%
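Secreted IL-1B measured by AlphaLISA bead assay after 16 h compound exposure of THP-1 cells; compounds (final up to 57.5 uM) added 1 h before LPS (250 ng/mL) and ATP (1.25 mM) stimulation; lower signal means less secretion.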
Of the large screens only hits and unclear results are named; the others gave an inactive call. Unless noted, calls follow the shape of the dose curve; as a rule, active = well fitted curve in the direction sought with a large enough effect; inconclusive = small, poorly fitted or top-dose-only effect, or another doubt; inactive = no such curve, though single readings can be large; an effect the other way counts as inactive or inconclusive.

CCCNC(=O)c1ccc2snnc2c1	none
COc1cc2c(cc1OC)C(C)N(C(=O)c1cccc([N+](=O)[O-])c1)CC2 (stereo unspecified)	TDP1 cell CPT inconclusive, TDP1 cell noCPT inconclusive, IL-1B inflam inh -53
CCc1ccccc1NC(=O)Nc1nnc(N(C)Cc2ccccc2)s1	TGFb SMAD3 inh 13µM, TDP1 cell CPT inconclusive, TDP1 cell noCPT inconclusive (no result: IL-1B inflam inh)
Cn1cc(-c2nc3cncnc3n(Cc3ccc(F)cc3)c2=O)c2ccccc21	TDP1 cell CPT inconclusive (no result: TGFb SMAD3 inh, TDP1 block, HepG2 viability, IL-1B inflam inh)
CCN(CC)c1ccc(NC(=O)c2c(C)noc2C)cc1	none
NC(=O)c1ccc(NCC2COc3ccccc3O2)c([N+](=O)[O-])c1 (stereo unspecified)	TDP1 cell noCPT inconclusive
COc1ccc(/C=C\C(=O)O[C@@H]2C(O)C(O[C@@H]3OC(C)[C@H](O[C@@H]4OCC(O[C@H]5O[C@H](CO)[C@@H](O)C(O)C5O)C(O)C4O)C(O)C3O)[C@H](OC(=O)[C@]34CCC(C)(C)C[C@@H]3C3=CCC5[C@@]6(C)CC(O)C(O[C@@H]7OC(CO)C(O)[C@H](O)[C@H]7O)[C@@](C)(C(=O)O)C6CC[C@@]5(C)[C@]3(CO)CC4)O[C@H]2C)cc1 (stereo partly specified)	TGFb SMAD3 inh inconclusive, TDP1 cell CPT 3.7µM, TDP1 cell noCPT 5.2µM, IL-1B inflam inh -97
COc1ccc(CNC(=O)C2CCN(S(=O)(=O)c3ccc4c(c3)CC(C)N4C(C)=O)CC2)cc1 (stereo unspecified)	IL-1B inflam inh -76
CC1(Cc2ccc(Cl)s2)C(=O)Nc2c(Cl)ccc(Cl)c21 (stereo unspecified)	TGFb SMAD3 inh inconclusive, TDP1 cell CPT inconclusive, TDP1 cell noCPT inconclusive (no result: TDP1 block)
COc1ccc(NC2=C(c3ccc(C(F)(F)F)cc3)C(=O)c3ccccc32)cc1	TDP1 cell CPT inconclusive, TDP1 cell noCPT inconclusive (no result: IL-1B inflam inh)
COc1ccccc1CNS(=O)(=O)c1cnc(N)nc1	none (no result: IL-1B inflam inh)
CC(C)C[C@H]1CNC(=S)N1C[C@H]1CCCN1C[C@H](Cc1ccc(O)cc1)N1C[C@H](Cc2ccc(O)cc2)N(CC2CCCCCC2)C1=S	TGFb SMAD3 inh inconclusive, TDP1 cell CPT 4.61µM, TDP1 cell noCPT 6.51µM, HepG2 viability 12.6µM, IL-1B inflam inh inconclusive (no result: TDP1 block)
CCN(CC)S(=O)(=O)c1ccc(OCCNS(C)(=O)=O)cc1	TDP1 cell CPT 6.51µM, TDP1 cell noCPT 16.4µM
Cc1cc(N(C)C)nc(Nc2ccccc2)n1	TDP1 cell noCPT inconclusive, IL-1B inflam inh -79.3
Cc1ccc(NC(=O)C(OC(=O)c2ccc(C=O)cc2)c2ccccc2)cc1Cl (stereo unspecified)	TGFb SMAD3 inh inconclusive, TDP1 cell CPT inconclusive, TDP1 cell noCPT inconclusive
CCOC(=O)c1c(C)oc2ncnc(Nc3ccc(OC)c(OC)c3)c12	TDP1 cell CPT inconclusive, TDP1 cell noCPT inconclusive (no result: IL-1B inflam inh)
CCOc1ccc(CN2CCC(n3nccc3NC(=O)c3ccccc3OC)CC2)cc1	TDP1 cell CPT 16µM, TDP1 cell noCPT inconclusive
C#CCN1C(=O)C(O)(c2c(C)[nH]c3ccccc23)c2ccccc21 (stereo unspecified)	TDP1 cell CPT 4.6µM, TDP1 cell noCPT 3.3µM
Brc1ccc2nc(C3CCCCC3)c(Cc3ccsc3)n2c1	TDP1 cell CPT 20.6µM, TDP1 cell noCPT 16.4µM (no result: TDP1 block)
CC[C@@H]1CCC[C@@H](O)[C@@H](C)C(=O)O[C@H](C)[C@@H](C)C/C=C(C)/C(OC)=C\C(=O)N(C)C([C@@H](C)CC)C(=O)N(C)[C@@H](C(C)C)C(=O)N(C)[C@@H](COC)C(=O)N2CCC[C@H]2C(=O)N(C)[C@@H](C(C)C)C(=O)N2CCC[C@H]2C(=O)O1 (stereo partly specified)	TGFb SMAD3 inh inconclusive, TDP1 cell CPT 0.15µM, TDP1 cell noCPT 0.21µM (no result: TDP1 block)
COc1ccc(C(=O)NCc2nnc(SC)n2-c2ccccc2C)c(OC)c1OC	none (no result: TGFb SMAD3 inh, TDP1 block, HepG2 viability, IL-1B inflam inh)
COc1cc(C(C[N+](=O)[O-])c2c(C)cc3ccccn23)ccc1O (stereo unspecified)	TDP1 cell CPT 8.2µM, TDP1 cell noCPT 13µM, IL-1B inflam inh -97
CCOc1ccc(C(=O)Nc2ccc3nn(-c4ccc(OC)c(Cl)c4)nc3c2)cc1	none (no result: TDP1 cell CPT, TDP1 cell noCPT, IL-1B inflam inh)
CCOc1cccc(CC(=O)N2CCc3c([nH]c4ccccc34)C2c2ccccc2)c1OCC (stereo unspecified)	TGFb SMAD3 inh inconclusive, TDP1 cell CPT inconclusive, TDP1 cell noCPT inconclusive (no result: IL-1B inflam inh)
COC(=O)N1CCC2(CCCN(Cc3ccccc3)C2)CC1	none (no result: TGFb SMAD3 inh, TDP1 block, HepG2 viability, IL-1B inflam inh)
O=C1/C(=C\c2ccccc2)CCC/C1=C/c1ccccc1	TGFb SMAD3 inh inconclusive, TDP1 cell CPT 21µM, TDP1 cell noCPT 18µM (no result: TDP1 block)
COC(=O)/C=C/C1c2ccccc2C(OC)C1C (stereo unspecified)	none (no result: TGFb SMAD3 inh, TDP1 cell CPT, TDP1 cell noCPT, HepG2 viability, IL-1B inflam inh)
